Among the data in PubChem BioAssay (Tox21) are Potency and activation values, retold here.

Each structure is given as a SMILES string. Records with an inconclusive call do not appear. Entries that show only a call come without a potency. Unmarked numbers belong to inactive results. Activity calls are given as the source filed them. The call rests on the fitted dose curve.

For the test, the target named is Thyrotropin receptor (Homo sapiens) (UniProt P16473). Put plainly: qHTS assay to identify small molecule agonists of the thyroid stimulating hormone receptor (TSHR) signaling pathway (AID 1224843). Further: nearly all actives have a fitted effect of over 45% in size. As to conditions: TSHR-HEK293 cells, cAMP HTRF, agonist mode, 30 min; series mostly up to 42.5 µM. The source says: National Center for Advancing Translational Sciences [NCATS]
Thyrotropin receptor (Homo sapiens), sequence (P16473 whole entry, looked up): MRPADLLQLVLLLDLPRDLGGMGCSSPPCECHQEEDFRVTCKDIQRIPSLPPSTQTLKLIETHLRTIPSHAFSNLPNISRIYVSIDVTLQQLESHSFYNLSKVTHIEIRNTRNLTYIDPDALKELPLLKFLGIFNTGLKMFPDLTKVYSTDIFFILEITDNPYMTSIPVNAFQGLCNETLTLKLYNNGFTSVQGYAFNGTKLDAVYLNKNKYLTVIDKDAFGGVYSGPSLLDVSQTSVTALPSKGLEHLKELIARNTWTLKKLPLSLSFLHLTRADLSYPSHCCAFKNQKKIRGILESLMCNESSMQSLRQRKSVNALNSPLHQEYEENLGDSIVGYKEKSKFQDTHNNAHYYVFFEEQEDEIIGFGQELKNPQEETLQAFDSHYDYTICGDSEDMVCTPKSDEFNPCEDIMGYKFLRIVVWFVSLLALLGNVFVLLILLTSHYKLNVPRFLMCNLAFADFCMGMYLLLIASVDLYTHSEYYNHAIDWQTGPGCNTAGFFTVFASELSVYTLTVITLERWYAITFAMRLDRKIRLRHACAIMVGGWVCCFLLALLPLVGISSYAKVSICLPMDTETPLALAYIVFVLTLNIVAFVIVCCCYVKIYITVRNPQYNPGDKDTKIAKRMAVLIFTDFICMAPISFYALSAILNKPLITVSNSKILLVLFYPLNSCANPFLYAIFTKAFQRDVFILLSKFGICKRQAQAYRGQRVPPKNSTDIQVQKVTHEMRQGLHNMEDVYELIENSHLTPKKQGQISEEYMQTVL
NIH Chemical Genomics Center [NCGC]
U.S. Environmental Protection Agency [EPA]
National Institutes of Environmental Health Sciences [NIEHS]
National Toxicology Program [NTP]
U.S. Food and Drug Administration [FDA]
TSHR is the receptor for thyrotropin (thyroid stimulating hormone or TSH), a member of the glycoprotein hormone family. TSH is released by the anterior pituitary gland and is the main regulator of thyroid gland growth and development. Upon binding circulating thyrotropin, a G-protein signal cascade activates adenylyl cyclase and […] cAMP concentration is increased. cAMP is a key second messenger involved extensively in cellular signal transduction pathways associated with the majority of G-protein coupled receptors (GPCRs). The activation of these GPCRs by neurotransmitters, lipids, nucleotides, peptides and hormones results in the activation or the inhibition of plasma membrane-bound adenylate cyclase through heterotrimeric G-proteins. A cell-based TSHR assay was used to screen the Tox21 10K library for compounds that can modulate TSHR in agonist mode.
Tox21 Assay Protocol Summary:
TSHR-Hek293 cells were dispensed at 800 cells/4uL/well in 1536-well white plates using a Multidrop dispenser. […] The plates were incubated at room temperature for 30 min. 2.5 ul/well of cAMP-d2 and 2.5ul/well of anti-cAMP-cryptate was added respectively into the assay plates using a Flying Reagent Dispenser. After 1 hr incubation at room temperature, the fluorescence intensity in the plates was measured using an Envision plate reader. Each test compound was measured at 15 concentrations and in triplicates.
For orientation: qHTS replaces the single test concentration by a dilution series.
Turning to `NS(=O)(=O)c1cc(C(=O)NN2C[C@H]3[C@H]4CCC(C4)[C@H]3C2)ccc1Cl`, the Potency entry is “inactive”.
On the same count and under the same terms, as for `O=C(O)Cc1ccc(CCNS(=O)(=O)c2ccc(Cl)cc2)cc1`, the entry is “inactive”.
Same read-out and setting: under `COC(C)(C)CCCC(C)CC=O` (stereo not given) stands “inactive”.
With `CCCCCCCCCCCCCCCCC`, the Potency entry is “inactive”.
In the case of `CCCCCCCCCCCCCC=O`, the activation was 4.61% [at 8.39 µM].
Consider `O=C1CCCN1C1CCCCC1`, for which the Potency entry is “inactive”.
Still for that read-out and setting: under `C=C[Si](OC(=C)C)(OC(=C)C)OC(=C)C` stands “inactive”; under `CCCCCCCCS(=O)(=O)Cl`, “inactive”; under `CCN(CC)CCOCCOC(=O)C1(c2ccccc2)CCCC1`, “inactive”.
On the same count and under the same terms, under `CC(C)=CCCC(C)CC(=O)O` (stereo not given) stands “inactive”; under `CC1(C)C(O)C(C)(C)C1O` (stereo not given), “inactive”; under `C=C(C)CS(=O)(=O)O`, “inactive”.
Still for that read-out and setting: as for `C[C@H](NC(CCc1ccccc1)C(=O)O)C(=O)N1CCC[C@H]1C(=O)O` (stereo not given in full), the entry is “inactive”; as for `COc1ccc2c(c1)c(CC(=O)OCC(=O)O)c(C)n2C(=O)c1ccc(Cl)cc1`, “inactive”.
For `C=COCC1CCC(CO)CC1` (stereo not given), the Potency entry is “inactive”.
The same measure, in the same setting: as for `CN1N=C(C(N)=O)CCC1=O`, the entry is “inactive”.
As to `C[C@](N)(Cc1ccc(O)cc1)C(=O)O`, the activation is -7.31% [at 8.39 µM].
On to `O=C(c1ccccc1)C1CCCCC1`, for which the Potency result is “inactive”.
Regarding `COC(=O)c1cc(C(=O)OC)cc(S(=O)(=O)O)c1`, the Potency entry was “inactive”.
Same read-out and setting: under `Nc1ccccc1S(=O)(=O)O` stands “inactive”; under `c1ccc([C@H]2CN3CCSC3=N2)cc1`, “inactive”; under `O=c1n(CCO)c(=O)n(CCO)c(=O)n1CCO`, “inactive”.
On the same count and under the same terms, as for `CC(NC(CCc1ccccc1)C(=O)O)C(=O)N1C(=O)N(C)CC1C(=O)O` (stereo not given), the entry is “inactive”; as for `NS(=O)(=O)c1cc(C(=O)O)cc(N2CCCC2)c1Oc1ccccc1`, “inactive”.
Same read-out and setting: as for `N[C@H]1CN(c2c(F)cc3c(=O)c(C(=O)O)cn(C4C[C@H]4F)c3c2Cl)CC12CC2` (stereo not given in full), the entry is “inactive”.
On to `CN1CCCC1`, for which the Potency entry was “inactive”.
Still for that read-out and setting: as for `CCOC(C)(C)C`, the entry is “inactive”; as for `Cc1ccc(Cl)cc1Cl`, “inactive”; as for `CC(C(=O)O)c1ccc(CC2CCCC2=O)cc1` (stereo not given), “inactive”.
The same measure, in the same setting: as for `Cn1cc(S(C)=O)c(=O)c2ccc(F)cc21` (stereo not given), the entry is “inactive”; as for `CCn1ccnc1CC1COc2ccccc2O1` (stereo not given), “inactive”.
Consider `COCCc1ccc(OCC(O)CNC(C)C)cc1` (stereo not given), for which the Potency result was “inactive”.
Turning to `OC1CCCCC1c1ccccc1` (stereo not given), the Potency entry was “inactive”.
Still for that read-out and setting: as for `O=C(CCCN1CCN(c2ccccn2)CC1)c1ccc(F)cc1`, the entry is “inactive”; as for `Nc1c2c(nc3ccccc13)CCCC2O` (stereo not given), “inactive”.
Still for that read-out and setting: as for `CCN1CCC[C@H]1CNC(=O)c1c(O)c(Cl)cc(Cl)c1OC`, the entry is “inactive”; as for `ClC(Cl)(Br)Br`, “inactive”.
Take `Cn1c(N)c(N=O)c(=O)n(C)c1=O`: the Potency result is “inactive”.
Same read-out and setting: as for `CCN(CC)CCNC(=O)c1cc(S(C)(=O)=O)ccc1OC`, the entry is “inactive”; as for `CC(C)CCCC(C)N` (stereo not given), “inactive”.
